Shown are actives, neighbours in structure and some others; about 12% of the full set was active somewhere.
m-calpain inh: inhibitors of pig calpain II. purified calpain II, fluorogenic peptide substrate, 30 min. inhibition, % at 16 µM. 0.37% of 220,000 active;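 active = inhibition above about 50%, limit read from the data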
Cl transport mod: modulators of human KCC2 chloride dependent transport | KCC2 cells, thallium flux FluoZin-2 fluorescence | B-score of Tl+ flux slope (higher = more flux/activation; lower = inhibition) at 10 µM | 2.2% of 190,000 active | AID 1456;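 active = thallium flux slope and its plate-corrected score both differing from the plate sample mean at a set confidence after two filtering rounds, in either direction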;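 note: slope of fluorescence scaled to starting intensity during 10 to 20 s after thallium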
ROMK mod: modulates human ROMK potassium channel activity; P48048; Tet-inducible ROMK, thallium flux fluorescence; actives lie on both sides; B-score at 10 µM; 2% of 130,000 active; AID 1918;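 active = signal ratio slope over the read window, or its plate-corrected B-score, at least 3 SD from the plate mean, either direction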;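 note: B-score of the F/F0 ratio slope over 7 to 12 s after thallium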
Target sequence (P48048 whole entry, looked up): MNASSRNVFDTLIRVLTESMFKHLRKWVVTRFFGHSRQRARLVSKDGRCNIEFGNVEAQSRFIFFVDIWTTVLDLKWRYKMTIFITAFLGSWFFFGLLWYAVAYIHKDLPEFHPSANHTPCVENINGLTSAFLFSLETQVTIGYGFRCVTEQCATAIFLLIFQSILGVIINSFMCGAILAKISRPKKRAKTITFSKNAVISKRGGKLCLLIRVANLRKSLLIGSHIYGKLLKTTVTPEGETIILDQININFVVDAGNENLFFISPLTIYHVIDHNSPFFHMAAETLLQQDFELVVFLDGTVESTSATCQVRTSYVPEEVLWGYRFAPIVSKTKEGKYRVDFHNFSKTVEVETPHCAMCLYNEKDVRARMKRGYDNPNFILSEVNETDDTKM
WT yeast gro inh: growth inhibition of WT yeast, mitochondrial fusion screen; AID 1362; mitochondrial fusion phenotypic screen, WT strain; inhibition, % at 10 µM; 2.1% of 190,000 active; in the data active = inhibition above about 58%; tested in S. cerevisiae
L major viab: Leishmania major promastigote growth inhibition. Leishmania major promastigotes, resazurin fluorescence viability. 9% of 200,000 active. inhibition, % at 10 µM; in the data active = inhibition above about 50%;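 note: promastigotes grown with compound for 44 hours at 28 °C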
KCC2 secondary: KCC2 (human) modulation, secondary assay. HEK293-KCC2, thallium flux, FluoZin2 fluorescence; hits give high values. AID 1713. shares compounds with Cl transport mod. 15% of 3,700 active. normalised thallium flux (F/F0 slope) at 10 µM;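 active = thallium flux slope above the same plate's solvent-only control mean plus 3 SD; inconclusive = the two replicate wells disagree; inactive = no significant difference from solvent-only control wells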
KCC2 bumet counter: thallium flux despite bumetanide block in KCC2 cells, secondary assay 3; 49% of 3,700 active; shares compounds with Cl transport mod; normalized thallium flux at 10 µM; AID 1714; HEK293-KCC2 + bumetanide/ouabain, thallium flux FluoZin2; hits give high values;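 active = thallium entry rate above the same plate's blocked-transporter control wells by more than 3 SD; inconclusive = the two repeat wells disagree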;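 note: raw slope of fluorescence over initial fluorescence between 10 and 20 s after thallium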
KCC2 secondary2: confirmation of human KCC2 transport modulators | shares compounds with Cl transport mod | AID 1715 | normalized thallium flux at 10 µM | HEK293-KCC2, thallium flux FluoZin2 fluorescence; actives lie on both sides; F/F0 rise rate, 10–20 s post-thallium | 23% of 3,700 active;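 active = thallium flux slope more than 3 SD above or below the plate's solvent-only control mean, mostly below; inconclusive = the two repeat wells disagreed; inactive = no significant shift from solvent-only controls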;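 note: raw slope with 0.1% DMSO as baseline and bumetanide as block control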
HEK counter1: parental HEK flux effect, counter-screen. shares compounds with Cl transport mod. HEK293 parental cells, thallium flux FluoZin2, ouabain; baseline-ratio fluorescence slope, 10–20 s after thallium. thallium flux rate (normalised fluorescence) at 10 µM. 46% of 3,700 active;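 active = thallium flux rate significantly above the same plate's solvent-only control wells, beyond their mean plus 3 SD; inconclusive = the two replicate wells gave conflicting results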
KCC2 retest ouab: KCC2 (human) modulation, ouabain retest; shares compounds with Cl transport mod; HEK293-KCC2, thallium flux FluoZin2 fluorescence; bidirectional: low = inhibitor, high = activator; raw Tl+ flux slope (below DMSO = inhibition, above = activation) at 10 µM; 48% of 3,700 active; AID 1717;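 active = thallium flux slope beyond 3 SD from same-plate DMSO control mean in most replicates, usually higher, sometimes lower; inconclusive = repeat tests gave conflicting results; inactive = no significant difference from controls in most replicates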;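 note: slope of initial-normalized fluorescence between seconds 10 and 20 after thallium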
HEK293 Tl flux2: acts in parental HEK cells, second KCC2 counter-screen; HEK293 parental, thallium flux FluoZin-2 fluorescence slope; 33% of 3,700 active; shares compounds with Cl transport mod; thallium flux slope at 10 µM;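 active = thallium flux slope above the same plate's solvent-control mean plus 3 SD in both duplicate wells; inconclusive = duplicate wells that disagreed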;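 note: run without ouabain in cells lacking the KCC2 cotransporter; slope of fluorescence scaled to its starting value between 10 and 20 s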
* = called active by the depositor; i = inactive; ? = inconclusive; / = not tested or not shown.

SMILES	m-calpain inh	Cl transport mod	ROMK mod	WT yeast gro inh	L major viab	KCC2 secondary	KCC2 bumet counter	KCC2 secondary2	HEK counter1	KCC2 retest ouab	HEK293 Tl flux2
Cn1nnnc1SCC(=O)Nc1c(Cl)cccc1Cl	-2.2	/	/	-5.1	5.5	/	/	/	/	/	/
O=C(Cn1c(=O)sc2ccccc21)Nc1ccccc1	-25.0	6.75*	-0.0132	10.6	2.8	0.00639	0.00443	0.0331	0.00779	0.0196	0.0101
CN(C(=S)NCCN1CCOCC1)C(c1ccccc1)c1ccccc1	-11.9	1.13	0.794	-9.7	8.9	/	/	/	/	/	/
CCc1nn(C(C)C(=O)N2CCc3ccccc3C2)c(=O)c2cc3occc3n12 (centres undefined)	-19.6	-5.93*	/	17.1	-5.2	?	0.00414	0.0222*	0.0061*	0.0122*	?
Cc1nn(-c2ccc(F)cc2)c(C)c1NS(=O)(=O)c1ccc2ccccc2c1	29.5	-7.15*	/	2.0	-0.9	0.00526	?	0.0222*	0.00698	?	0.0112
C/C(=N/NC(=O)c1cc(-c2ccc(Cl)s2)[nH]n1)c1ccco1	17.7	10.3*	-0.0295	/	/	0.00766	0.00965*	0.0293	0.0132*	0.0206	?
S=c1[nH]cc(Cc2ccccc2)s1	-30.9	40*	0.676	12.9	-7.4	0.0263*	0.117*	0.0316	0.0345*	0.0684*	0.0207*
O=C(CN(CC1CCCO1)C(=O)c1nsc(Cl)c1Cl)NC1CCCC1 (centres undefined)	-10.2	0.607	-0.211	-14.5	-0.2	/	/	/	/	/	/
Cc1ccc(-c2csc3ncnc(SCc4ccc(C(=O)O)cc4)c23)cc1	3.3	140*	1.69	59.0*	-3.3	0.00825	0.119*	0.0948*	0.0935*	0.107*	0.0905*
Cc1cccc(N/C(N)=N/c2nc(CSc3ccc(Cl)cc3)cc(=O)[nH]2)c1	24.5	0.455	-0.0293	/	/	/	/	/	/	/	/
CN(C)S(=O)(=O)c1ccc(Cl)c(C(=O)Nc2nc3ccccc3[nH]2)c1	-4.5	/	0.568	-4.1	-1.8	0.00655	0.00498	0.022*	0.0077	0.0133*	0.0103
COc1ccc2nc(N3CCCCC3)c(/C=C3\SC(=S)NC3=O)cc2c1	27.2	45.4*	/	/	/	0.0159*	0.0577*	0.032	0.0751*	0.0447*	0.0174*
CS(=O)(=O)N(CC(O)CON=C1c2ccccc2-c2ccccc21)c1ccc(F)cc1 (centres undefined)	-15.1	/	-0.604	-13.4	-1.8	0.00604	0.00459	0.031	?	0.0192	0.01
COc1ccc(Cn2c(=S)[nH]c3ccccc32)cc1	17.6	10.9*	-0.01	7.7	-1.0	0.00724	0.00985*	0.0311	0.0125*	?	0.0121*
C=CCn1c(SCCCc2ccccc2)nc2c1c(=O)[nH]c(=O)n2C	18.3	-3.7*	/	26.3	1.8	0.00733	0.00443	0.0325	?	0.0191	0.0104
CS(=O)(=O)c1ccc2nc(NC(=O)c3ccc(NS(=O)(=O)c4cccc([N+](=O)[O-])c4)cc3)sc2c1	-19.7	-0.211	/	/	/	/	/	/	/	/	/
O=C(NNC(=O)c1cc(-c2ccccc2)nn1-c1ccccc1)c1ccccc1	-10.6	29.5*	0.0725	-9.0	25.5	0.00592	0.104*	0.0667*	0.0665*	0.0761*	0.063*
O=C(CCN1CCC(c2ccc(Cl)s2)=N1)c1ccc(Cl)s1	-11.2	/	/	/	/	/	/	/	/	/	/
CCCCNC(=S)N/N=C/c1sccc1C	21.7	10.1*	/	10.8	-5.0	0.01	0.0165*	0.0336	0.019*	?	?
Cn1c(CNc2cccc(C(F)(F)F)c2)n[nH]c1=S	-27.4	-3.97*	-0.755	8.4	-0.7	0.00575	0.00494	0.0251*	0.00708	?	0.00998
Cc1c(NC(=O)COC(=O)c2ccc(S(=O)(=O)N3CCOCC3)cc2)c(=O)n(-c2ccccc2)n1C	-21.0	0.606	-1.11	-8.8	-6.1	/	/	/	/	/	/
O=C(c1ccc(O)cc1)c1ccc(C(=O)c2ccc(O)cc2)cc1	-6.3	0.716	2.13	-4.0	-8.2	0.00809	0.00743	0.0272	0.0069	0.0194	0.00939
CCOc1ccc(CCNC(=O)c2cc3sccc3n2C)cc1OCC	28.8	3.88*	0.41	5.1	-0.7	0.00737	0.00412	?	?	0.0172	0.00941
O=C(NC(=S)Nc1ccccc1N1CCN(C(=O)c2ccccc2)CC1)c1cccs1	-1.1	-0.396	0.416	/	/	/	/	/	/	/	/
S=c1[nH]nc(-c2cccc(Cl)c2)n1Cc1ccccc1	-8.6	3.96*	-0.834	0.3	-9.9	0.0148*	0.0436*	0.0368	?	0.0382*	?
SMILES	m-calpain inh	Cl transport mod	ROMK mod	WT yeast gro inh	L major viab	KCC2 secondary	KCC2 bumet counter	KCC2 secondary2	HEK counter1	KCC2 retest ouab	HEK293 Tl flux2
O=C(NC(=S)Nc1cccnc1Cl)c1ccco1	-16.0	24.9*	1.05	10.2	-5.3	0.0198*	0.0505*	0.0404	?	0.043*	?
CCC(c1nnc(SCC(=O)Nc2nnc(-c3ccccc3)o2)o1)N(C)C (centres undefined)	-62.8	0.138	/	1.1	-1.6	/	/	/	/	/	/
CCOc1ccc(N2C(=O)C(CC(=O)Nc3ccccc3)N(Cc3ccccn3)C2=S)cc1 (centres undefined)	-19.1	0.196	0.781	-2.6	23.4	/	/	/	/	/	/
O=S(=O)(/N=C(/NNS(=O)(=O)c1ccccc1)c1ccccc1)c1ccccc1	-37.5	-1.43	0.352	-11.9	-3.6	/	/	/	/	/	/
NNC(=O)Cn1c(SCc2ccccc2)nc2ccccc21	30.2	-3.27*	-0.0828	23.8	0.4	0.0074	0.00452	0.0299	0.00745	0.0184	0.00985
O=c1c2cc(NC(=S)NCc3cccnc3)ccc2nc2n1CCCCC2	12.3	0.138	-0.897	-2.1	4.6	/	/	/	/	/	/
COC(=O)CSc1nc2ccccn2c(=O)c1C=O	-26.4	-0.212	1.81	10.0	-6.7	/	/	/	/	/	/
Cc1cnccc1CN(C)Cc1nc(Cc2ccccc2Cl)no1	-25.2	-0.239	-0.435	0.5	16.6	/	/	/	/	/	/
Cc1ccc2nsnc2c1NS(=O)(=O)c1c(C)ccc2nsnc12	19.9	7.6*	0.806	/	-3.9	0.00643	0.0277*	0.0352	0.0204*	0.0287*	0.0192*
